Each structure is given as a SMILES string. This is part of a sample that, as a whole, favours compounds with a hit. Of some 83,000 tested, about 20% had one in any assay.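 For each line, cells grew in 96-well plates with the test compound present at a single concentration for 48 hours.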 A number with no mark means an inactive call. Activity calls are given as the source filed them. Rule for the calls: active = growth percent below 10; inactive = the rest.

This experiment concerns EKVX NSCLC. The experiment can be described thus: NCI-60 one-dose screen, 48 h (100 = growth as untreated, 0 = no growth, -100 = all killed). The note with it: 10 µM unless noted.
For the molecule `O=C(O)c1nn(-c2ccc(Cl)cc2)nc1N1CCCC1`, the growth was 88.3%.
Regarding `COCCNC(=O)Cc1cc(-c2ccc(Cl)cc2)n(-c2ccccc2)c1C`, the growth is 85.4%.
Then `O=C(Nc1ccc(Oc2cccc(F)c2)c(Cl)c1)c1cnccn1`, with 51.3%; and `CC(=O)[C@H]1CC[C@]2(C)[C@@H]1CC[C@@H]1[C@@]3(C)C/C(=C/c4cccnc4)C(=O)C(C)(C)[C@@H]3CC[C@]12C`, with 85.1%.
Then `C=C(C)Cn1c(SCC(=O)c2cccs2)nc2sc3c(c2c1=O)CCCC3`, with 77.1%; and `Cc1ccc(C(=O)Nc2ccc(CN3CCN(C)CC3)c(C(F)(F)F)c2)cc1C#Cc1cnc(N)c2ccccc12`, with 36%.
With `COc1cc(C2CC(c3cccc(Nc4ccncc4)c3)=Nc3c(N)ncnc3N2)cc(OC)c1OC` (stereo not given), the growth is 87.2%.
Then `CO[C@]12C=C/C(=C(/C(=O)OCc3cccnc3)C(=O)CCCCCCCC[C@]3(OC)C=C/C(=C(/C(=O)OCc4cccnc4)C(=O)CCCCCCCC1)O3)O2`, with -53.8% (active); and `CCOC(=O)CSc1nc2sc3c(c2c(=O)n1-c1ccccc1)CCCCC3`, with 103%.
On to `CN1CCN(Cc2ccc(NC(=O)c3cncc(C#Cc4cnc(N)c5ccc(C#N)cc45)c3)cc2C(F)(F)F)CC1`, for which the growth is 43.4%.
Then `CCOC(=O)C1=C(c2ccccc2)N=C2SC=C(c3cccc([N+](=O)[O-])c3)N2C1c1ccc(O)cc1` (stereo not given), with 99.3%.
Then `CCn1c2ccccc2c2cc(C(O)c3cccc4ncccc34)ccc21` (stereo not given), with 59.3%; and `Cc1c(Cl)cccc1NC(=O)c1sc2nc3c(cc2c1N)CCCC3`, with 52.4%; and `O=C(/C=C/c1ccco1)Nc1ncc(Cc2ccc(F)cc2)s1`, with 29.1%.
Then `COc1nc2ccccc2cc1/C=[N+](\[O-])c1ccccc1`, with 87%; and `COc1ccc(-c2ccc(-c3ccc(C(=N)N)o3)o2)cc1`, with 58.4%.
`C=C(C[n+]1ccccc1)[C@@H]1CC[C@]2(C(=O)OC)CC[C@]3(C)[C@H](CC[C@@H]4[C@@]5(C)CCC(=O)C(C)(C)[C@@H]5CC[C@]43C)[C@@H]12`: the growth is 93.4%.
Then `COc1cccc(C(=O)Nc2cccc(NC(=O)c3ccccn3)c2)c1`, with 94.1%; and `N#CC1=C(N)Oc2c(ccc3cccnc23)C1c1ccccc1` (stereo not given), with 51.8%; and `COc1ccc(C2=NN(C=O)C(c3ccc(Oc4nc5c(c(=O)n(C)c(=O)n5C)n4C)c(OC)c3)C2)cc1` (stereo not given), with 91.8%.
For the molecule `CCCS(=O)(=O)Nc1cccc(Nc2ncnc3cc(NC(=O)CCl)ccc23)c1Cl`, the growth was -14.9% (active).
For the molecule `Cn1cc(-c2csc(-c3cn(C)c4ccc(F)cc34)n2)c2cnccc21`, the growth is -13.1% (active).
Then `C=C(C)[C@@H]1CC[C@]2(C(=O)NC(C)=O)CC[C@]3(C)[C@H](CC[C@@H]4[C@@]5(C)CCCNC(C)(C)[C@@H]5CC[C@]43C)[C@@H]12`, with 68.8%.
Consider `COc1cccc(CNc2nnc(C)c(C)n2)c1O`, for which the growth is 104%.
The result for `O=C(/C=C/c1ccc(Cl)cc1)c1ccc(-n2cc(CN3CCN(c4cc5c(cc4F)c(=O)c(C(=O)O)cn5C4CC4)CC3)nn2)cc1` reads 96.6%; that for `COc1cccc2cc(N(C)c3nc(C)nc4c3CCC4)ccc12`, 56.1%.
Then `O=C(O)CCCN1C(=O)CSC1=S`, with 103%.
Then `Cc1c2cnccc2c(C)c2c1c1cc(C(=O)O)ccc1n2C`, with 16%.
Turning to `C=C1C(=O)O[C@H]2[C@H]1CC/C(CNC(=O)/C=C/c1cc(OC)c(OC)c(OC)c1)=C\CC[C@@]1(C)O[C@@H]21`, the growth is 25.3%.
Then `Cc1nc2ccccc2c(/C=C/c2ccc(Br)cc2)c1C(=O)/C=C/c1ccccc1`, with 26.1%; and `CC(=O)O[C@H]1C[C@@]2(C)[C@@H](C[C@@H](O)[C@H]3[C@@]4(C)CC[C@H](N5CCCC5)[C@@H](C)[C@@H]4CC[C@@]32C)/C1=C(\CCC=C(C)C)C(=O)O`, with 94%; and `O=C(O)c1cc2ccccc2s1`, with 106%.
The result for `CC(=O)OCCOc1cc(Cl)c(Cl)cc1Cl` reads 78.4%; that for `CCN1CCN(c2nc(NNC(=O)c3ccc(OC)cc3)nc(N3CCN(C(c4ccccc4)c4ccccc4)CC3)n2)CC1`, 82.6%.
Then `Cc1cc(=O)oc2cc(Oc3nc(-c4ccccc4)cn4c(-c5ccccc5)cnc34)ccc12`, with 66.8%.
`CN(Cc1ccccc1)c1nc(Cl)c(C2CC(c3ccc(Cl)cc3)=NN2c2cc(Cl)cc(Cl)c2)s1` (stereo not given): the growth was 94.4%.
Turning to `COC(=O)c1c(C)nc(C)c2c1C(=O)C(Br)=C(NCCCCO)C2=O`, the growth was 62.2%.
Then `COc1cc(/C=C/c2cc(/C=C/c3ccc(O)c(OC)c3)n(C(=O)Nc3ccc(C)cc3C)n2)ccc1O`, with -14.7% (active).
Then `Cc1cc2nc(C(Cl)Cl)nc(-c3ccccc3)n2n1`, with 61%; and `CN1C(=O)N(C)C2C1NN=c1s/c(=C\c3ccccc3F)c(=O)n12` (stereo not given), with 48.3%.
